Test results: the supplement of paper PMC4371806
Whole data set: some 1,600 compounds, median “plate-normalized OD600 growth (mean of duplicates)” near 0.31, cut for the lowest 2% near 0.23. This excerpt belongs to a sample that is enriched for the lowest values.

Tested on: Escherichia coli BW25113
Assay: plate-normalized OD600 growth (mean of duplicates) (OD600 (normalized)); higher = more growth (less inhibition)
Conditions: 10 µM
Protocol: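 E. coli BW25113 in LB (100 µl, 96-well, no shaking) was exposed to 10 µM of each compound (here the ChemBridge subset of a ~30,000-member library) and grown at 37°C for 24 h or 15°C for 48 h, in duplicate. Growth was read as OD600 and the duplicate ODs were normalized across screening plates to correct plate-to-plate variation.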

Row | SMILES | plate-normalized OD600 growth (temperature: 15°C, 48 h) | plate-normalized OD600 growth (temperature: 37°C, 24 h)
1 | N#CCCN(CCN1CCCC1)S(=O)(=O)c1cccc2nsnc12 | 0.253 | 0.624
2 | O=[N+]([O-])c1ccc2[nH]c3c(c2c1)CCCC3NC1CCN(CCc2ccccc2)CC1 (configuration not stated) | 0.249 | 0.578
3 | O=C1c2ccccc2C(=O)N1c1nccs1 | 0.239 | 0.622
4 | Brc1ccc(CN2CCN(c3ccccn3)CC2)cc1 | 0.267 | 0.614
5 | Nc1ccc(Br)cc1-c1nc2ccccc2[nH]c1=O | 0.254 | 0.608
6 | Cc1ccccc1C(=O)Nc1ccc(Br)cc1 | 0.282 | 0.631
7 | COc1ccc(Nc2nc(-c3ccc(F)cc3F)cs2)cc1 | 0.251 | 0.633
8 | O=C(O)CSc1cccc(C(=O)Nc2ccc(Br)cc2)c1 | 0.249 | 0.611
9 | CC(=O)NC(C)(CC(=O)c1ccccc1)c1ccccc1 (configuration not stated) | 0.227 | 0.639
10 | c1ccc(CCN2CCN(c3ccccc3)CC2)cc1 | 0.227 | 0.62
11 | O=C(Nc1ccccc1F)c1ccc([N+](=O)[O-])o1 | 0.201 | 0.592
12 | CCC1CCCCN1C(=O)c1cccc([N+](=O)[O-])c1C (configuration not stated) | 0.247 | 0.612
13 | C=C(C)CN(CC)C1CCN(C(C)=O)CC1 | 0.226 | 0.627
14 | COc1ccc(CNC2C3CC4CC(C3)CC2C4)c(OC)c1 (configuration not stated) | 0.224 | 0.615
15 | CC1=C(C#N)C(c2ccc(N(C)C)cc2)C2=C(CCCC2=O)N1 (configuration not stated) | 0.248 | 0.638
16 | CN(C)c1nc(N)nc(-c2ccco2)n1 | 0.226 | 0.632
17 | Cc1ccc(NC(=O)c2c(O)c3ccccc3[nH]c2=O)c(C)c1 | 0.27 | 0.648
18 | CN(C)c1ccc(CN2CCc3ccccc3C2)cc1 | 0.244 | 0.619
19 | N#CC1=C(N)Oc2cc(N)ccc2C1c1ccc(Br)s1 (configuration not stated) | 0.262 | 0.636
20 | Cc1cc(C)c(C2C(C#N)=C(N)Oc3n[nH]c(C)c32)c(C)c1 (configuration not stated) | 0.218 | 0.621
21 | NCC(=O)Nc1ccc(Br)cc1 | 0.227 | 0.606
22 | COc1ccc(-c2cc(=O)n(CCC#N)[nH]2)cc1 | 0.266 | 0.622

Row | SMILES | plate-normalized OD600 growth (temperature: 15°C, 48 h) | plate-normalized OD600 growth (temperature: 37°C, 24 h)
23 | Fc1ccc(CN2CCN(c3ncccn3)CC2)cc1 | 0.253 | 0.629
24 | O=C1CC(N2CCOCC2)C(=O)N1c1ccc(I)cc1 (configuration not stated) | 0.257 | 0.645
25 | Cc1nonc1NC(=O)Nc1ccncc1 | 0.18 | 0.615
26 | O=C1CCCc2c1nc(-c1ccccc1)n2O | 0.272 | 0.662
27 | O=C(O)c1ccc(S(=O)(=O)c2ccc(O)cc2)cc1 | 0.247 | 0.592
28 | CC1CCCC(C)N1C(=O)c1ccc(Br)cc1 (configuration not stated) | 0.25 | 0.617
29 | CCCn1c(SCCC(=O)O)nc2ccccc21 | 0.257 | 0.621
30 | COCc1cc(C)nc(NN)c1C#N | 0.258 | 0.622
31 | CCc1ccccc1NS(=O)(=O)c1ccc(F)cc1 | 0.21 | 0.618
32 | O=C(/C=C/c1ccc(-c2ccc(F)cc2)o1)c1cccs1 | 0.253 | 0.617
33 | Cc1nc(N)nc(OCC(F)(F)C(F)F)c1Br | 0.221 | 0.604
34 | CCN(Cc1ccccc1)C(=O)Cc1ccccc1 | 0.262 | 0.642
35 | CC(=O)c1ccc(NS(=O)(=O)c2cc(S(=O)(=O)c3ccccc3)ccc2C)cc1 | 0.278 | 0.649
36 | O=C(O)CCC(=O)Nc1ccc(-c2nc3ccccc3[nH]2)cc1 | 0.247 | 0.602
37 | COc1ccc(-c2c(C)[nH]n3c(=O)cc(-c4ccc([N+](=O)[O-])cc4)nc23)cc1 | 0.24 | 0.608
38 | CC(C)NCC(=O)NC12CC3CC(CC(C3)C1)C2 | 0.266 | 0.656
39 | CC(C)(C)NC(=O)c1ccccc1C(=O)NC(C)(C)C | 0.263 | 0.63
40 | N#CC1=C(N)NC(SCC(=O)Nc2ccc(Br)cc2)=C(C#N)C12CCCCC2 | 0.252 | 0.586
41 | COc1cccc(-c2nc(Cc3ccc(Cl)cc3)no2)c1 | 0.253 | 0.601
42 | O=C(O)c1ccc2c(c1)C(=O)N(c1c[nH]c(=O)[nH]c1=O)C2=O | 0.239 | 0.592
43 | N#Cc1ccc(-c2cccs2)[nH]c1=O | 0.236 | 0.644
44 | N#CC1=C(N)OC2=C(C(=O)CCC2)C1c1cccnc1 (configuration not stated) | 0.238 | 0.629

Row | SMILES | plate-normalized OD600 growth (temperature: 15°C, 48 h) | plate-normalized OD600 growth (temperature: 37°C, 24 h)
45 | c1ccc(CN2C3=NCCCN3c3ccccc32)cc1 | 0.249 | 0.625
46 | O=C(O)CSc1ccc(Br)cc1 | 0.222 | 0.609
47 | COc1ccc(NCc2ccc(C)s2)cc1OC | 0.244 | 0.604
48 | CCN(CC)C(=O)c1ccc([N+](=O)[O-])o1 | 0.247 | 0.627
49 | COc1ccc(NC(=O)c2ccccc2OC)cc1OC | 0.248 | 0.615
50 | C/C=C(\C)CN1CCN(CCOCCO)CC1 | 0.269 | 0.664
51 | COc1cccc(N2CCN(C3C4CC5CC(C4)CC3C5)CC2)c1 (configuration not stated) | 0.291 | 0.627
52 | O=C(O)CSc1nccn1Cc1ccccc1 | 0.244 | 0.625
53 | O=[N+]([O-])c1ccc(N2CCN(Cc3cccs3)CC2)cc1 | 0.22 | 0.599
54 | CCN(C(=O)Cc1ccccc1)C1CCCCC1 | 0.221 | 0.606
55 | Cc1cc(=O)[nH]c2ccc([N+](=O)[O-])cc12 | 0.244 | 0.609
56 | CCOc1ccc(Nc2nc(-c3ccc(C)c(C)c3)cs2)cc1 | 0.248 | 0.605
57 | CCN(CCN(C)C)C1CCCCCC1 | 0.26 | 0.618
58 | COc1ccc(-c2cn3ccccc3n2)cc1F | 0.229 | 0.633
59 | COc1ccc(C(C)=O)cc1Cc1c(O)nc(SC)[nH]c1=O | 0.247 | 0.629
60 | O=C(Nc1ccc(Br)cc1)c1cccnc1 | 0.244 | 0.633
61 | COc1cc(OC)cc(C(=O)Nc2cccc(C)c2C)c1 | 0.253 | 0.63
62 | Cc1ccccc1CN(C)C1CCN(C)CC1 | 0.256 | 0.628
63 | COc1ccc(Cc2ccc(OC)c(N)c2)cc1N | 0.254 | 0.632
64 | CSc1nc2sc3c(c2c(=O)n1C)CCCC3 | 0.246 | 0.618
65 | Cn1c(C=O)nc2cc([N+](=O)[O-])ccc21 | 0.241 | 0.625
66 | Cc1ccc(N2C(=O)CC(N3CCN(c4ccc([N+](=O)[O-])cc4)CC3)C2=O)c(C)c1 (configuration not stated) | 0.218 | 0.612

Row | SMILES | plate-normalized OD600 growth (temperature: 15°C, 48 h) | plate-normalized OD600 growth (temperature: 37°C, 24 h)
67 | C=CCNc1nc(-c2ccncc2)cs1 | 0.236 | 0.589
68 | CC(C)(C)c1ccccc1OCCCSC#N | 0.233 | 0.622
69 | O=[N+]([O-])c1ccccc1CNC1C2CC3CC(C2)CC1C3 (configuration not stated) | 0.238 | 0.612
70 | COc1ccc(CN2CCCN(C)CC2)c(OC)c1 | 0.25 | 0.619
71 | Cc1n[nH]c(=O)c2cc3c(C)n[nH]c(=O)c3cc12 | 0.259 | 0.622
72 | Cc1ccccc1OCCCCN1CCCCC1 | 0.265 | 0.623
73 | CCCCOc1ccc(CN2CCN(CCOCCO)CC2)cc1 | 0.216 | 0.626
74 | Fc1ccccc1OCCCCN1CCCCC1 | 0.214 | 0.61
75 | CC(=O)Nc1ccc(-c2cc(-c3ccc(NC(C)=O)cc3)nc(-c3ccccc3)n2)cc1 | 0.246 | 0.587
76 | NC(=O)CCC(=O)NC12CC3CC(CC(C3)C1)C2 | 0.227 | 0.599
77 | CN(CCCc1ccccc1)CCc1ccccn1 | 0.26 | 0.659
78 | CC(=O)N1c2ccccc2NC2=C(C(=O)CC(C)(C)C2)C1c1cccn1C (configuration not stated) | 0.253 | 0.612
79 | COc1ccccc1NS(=O)(=O)c1ccc(Cl)cc1 | 0.256 | 0.651
80 | CCOC(=O)N1CCN(Cc2c(F)cccc2F)CC1 | 0.263 | 0.656
81 | C=CCSc1nc(N)c(C#N)c(CC)c1C#N | 0.239 | 0.605
82 | CCOC(=O)N1CCN(Cc2cc(C)ccc2C)CC1 | 0.266 | 0.646
83 | Cc1ccccc1C(=O)N1CCCCC1CO (configuration not stated) | 0.294 | 0.624
84 | Cc1onc(-c2ccccc2Cl)c1C(=O)NCc1ccc2c(c1)OCO2 | 0.261 | 0.619
85 | COc1ccc(CN2CCCN(C)CC2)cc1Br | 0.229 | 0.632
86 | O=C(Nc1cccc([N+](=O)[O-])c1)c1cc(S(=O)(=O)Nc2ccccc2)ccc1Cl | 0.256 | 0.621
87 | O=C1CCCc2c1nc(-c1cccc([N+](=O)[O-])c1)n2O | 0.224 | 0.596
88 | Fc1ccc(CN2CCN(c3ccccn3)CC2)c(F)c1 | 0.244 | 0.601

Row | SMILES | plate-normalized OD600 growth (temperature: 15°C, 48 h) | plate-normalized OD600 growth (temperature: 37°C, 24 h)
89 | N#CC1=C(SCC(=O)Nc2ccc(Br)cc2)NC(=O)C(C#N)C12CCCCC2 (configuration not stated) | 0.257 | 0.604
90 | CCOC(=O)N1CCN(Cc2ccccc2Cl)CC1 | 0.244 | 0.621
91 | N#CSCCCCOc1ccccc1Cl | 0.251 | 0.605
92 | CN(C)c1ccc(CN2CCc3c([nH]c4ccccc34)C2)cc1 | 0.275 | 0.622
93 | C=CCNC(=O)c1ccc(CN2CCc3ccccc3C2)cc1 | 0.217 | 0.6
94 | Cn1cc(/C=C/c2nc3ccccc3c(=O)[nH]2)c2ccccc21 | 0.248 | 0.604
95 | CCCCOc1ccc(C2(C)CC(=O)NC2=O)cc1 (configuration not stated) | 0.258 | 0.634
96 | CC(=O)Nc1ccc(S(=O)(=O)N2CCN(C)CC2)cc1 | 0.258 | 0.646
97 | CCCN1CCC(NCCc2ccccc2OC)CC1 | 0.252 | 0.619
98 | O=C(NC1CCCCCC1)c1ccc([N+](=O)[O-])cc1 | 0.212 | 0.629
99 | CCOC(=O)N1CCN(Cc2ccc(N(C)C)cc2)CC1 | 0.219 | 0.58
100 | O=[N+]([O-])c1ccccc1/C=C/CN1CCCCC1CO (configuration not stated) | 0.264 | 0.63
101 | O=C(CN1CCCCC1)NC12CC3CC(CC(C3)C1)C2 | 0.274 | 0.65
102 | CCCCOc1ccc(CN2CCC(O)CC2)cc1 | 0.272 | 0.664
103 | CC(=O)c1sc(Nc2ccc(Oc3ccccc3)cc2)nc1C | 0.223 | 0.607
104 | O=[N+]([O-])c1ccc(-c2nnc(-c3ccccc3Cl)o2)cc1 | 0.244 | 0.601
105 | COC(=O)Nc1ccc(S(=O)(=O)N2CCCCC2)cc1 | 0.238 | 0.599
106 | O=c1[nH]c2nonc2nc1Nc1ccccc1 | 0.245 | 0.603
